Experimental data from PubChem BioAssay (EPA / NIEHS).
Where “and” joins values, the source holds several entries; their conditions need not be identical. Identical values can stand only once. Inconclusive results are not listed. A structure can be active in one record and inactive in another. Calls of active or inactive are those of the source. Rule for the calls, unless noted: active = hit-call score of the fitted dose curve at least 0.9, where 1 is the maximum; inactive = score below 0.9.

How the values were obtained:
[1] = ATG_TCF_b_cat_CIS: Attagene CIS-FACTORIAL HepG2 Assay for human T-Cell-Factor with beta-catenin (TCF/b-cat) (AID 2282965); conditions: HepG2 TCF/beta-catenin cis-reporter transcription, actives raise or lower the signal
Summary of the method: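 Using capillary electrophoresis as the read-out, labelled reporter cDNA fragments from transiently transfected HepG2 were sized and quantified. Exposure lasted 24 hours; activity in either direction was referenced to DMSO.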

[2] = ATG_TAL_CIS: Attagene CIS-FACTORIAL HepG2 Assay for human TAL Basal Promoter (AID 2282966); conditions: HepG2 Attagene cis-factorial TAL promoter reporter; actives raise or lower the signal;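 note: background control endpoint measuring basal TAL promoter reporter mRNA not a specific factor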
Summary of the method: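 Fluorescence of labelled reporter cDNA fragments, resolved by capillary electrophoresis, gave the readout. Human HepG2 liver cells carried transiently transfected cis-element reporter units and were treated for 24 hours; activity was fitted bidirectionally against DMSO.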

[3] = ATG_TGFb_CIS: Attagene CIS-FACTORIAL HepG2 Assay for human Transforming Growth Factor (TGF) (AID 2282967); conditions: HepG2 Attagene CIS TGFb reporter, mRNA transcription; actives raise or lower the signal
Summary of the method: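 HepG2 cells transiently transfected with cis-promoter-driven multiple reporter units measure endogenous TF activity; reporter mRNA quantified at 24 h by RT-PCR, FAM labeling, HpaI digestion and capillary electrophoresis. Bidirectional fit vs DMSO.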

[4] = ATG_VDRE_CIS: Attagene CIS-FACTORIAL HepG2 Assay for human Vitamin D Receptor Element (VDRE) (AID 2282968); conditions: HepG2 VDRE cis-reporter transcription, actives raise or lower the signal
Summary of the method: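 HepG2 cells transiently transfected with cis-element reporter units, dosed 24 h; reporter mRNA measured by RT-PCR, 6-FAM labeling, HpaI digestion and capillary electrophoresis. Activity fitted bidirectionally against DMSO baseline.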

[5] = target: Estrogen receptor (Homo sapiens) (UniProt P03372); experiment: ATG_ERa_TRANS: Attagene TRANS-FACTORIAL HepG2 Assay for human Estrogen Receptor alpha (ERa) (AID 2282970; active = hit-call score of the fitted dose curve at least 0.9, where 1 is the maximum); conditions: HepG2 Attagene TRANS ERa GAL4 reporter, mRNA
Summary of the method: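 Human liver HepG2, transient transfection of multiple GAL4-UAS reporter units; TRANS format (exogenous NR-Gal4 chimera). 24 h dosing. Readout: reporter mRNA, RT-PCR, 6-FAM primer extension, HpaI digest, capillary electrophoresis. Positive direction vs DMSO.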

[6] = target: Steroid hormone receptor ERR1 (Homo sapiens) (UniProt P11474); experiment: ATG_ERRa_TRANS: Attagene TRANS-FACTORIAL HepG2 Assay for human Estrogen-Related Receptor alpha (ERRa) (AID 2282971; active = hit-call score of the fitted dose curve at least 0.9, where 1 is the maximum); conditions: HepG2 Attagene TRANS reporter, ERRa transactivation
Summary of the method: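 Reporter transcript induction was quantified by RT-PCR and capillary electrophoresis of FAM-labelled, HpaI-cut products after 24 h treatment of HepG2 cells carrying transiently transfected GAL4-UAS reporter units and an exogenous ERRa-Gal4 fusion; activity scored as increase over DMSO.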

[7] = target: X-box-binding protein 1 (Homo sapiens) (UniProt P17861); experiment: ATG_Xbp1_CIS: Attagene CIS-FACTORIAL HepG2 Assay for human X-box Binding Protein 1 (XBP1) (AID 2282972); conditions: HepG2 XBP1 cis-element reporter, Attagene multiplex; actives raise or lower the signal
Summary of the method: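 HepG2 cells transiently transfected with cis-regulated multiple reporter transcription units; endogenous transcription factor activity measured 24 hours after chemical dosing. Reporter mRNA quantified by RT-PCR, 6-FAM primer extension, HpaI digestion and capillary electrophoresis; bidirectional fitting versus DMSO.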

[8] = ATG_GAL4_TRANS: Attagene TRANS-FACTORIAL HepG2 Assay for GAL4 (Internal Marker) (AID 2282976; active = hit-call score of the fitted dose curve at least 0.9, where 1 is the maximum); conditions: HepG2 Attagene TRANS GAL4 internal marker reporter
Summary of the method: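 First, HepG2 cells were transfected with reporter units under GAL4-UAS control. Next, they were treated with chemical for 24 h. Finally, RNA was reverse-transcribed, PCR-amplified, FAM-labelled and resolved by capillary electrophoresis, with induction scored against DMSO.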

[9] = target: Glucocorticoid receptor (Homo sapiens) (UniProt P04150); experiment: ATG_GR_TRANS: Attagene TRANS-FACTORIAL HepG2 Assay for human Glucocorticoid Receptor (GR) (AID 2282978; active = hit-call score of the fitted dose curve at least 0.9, where 1 is the maximum;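 note: activators score as hits since higher reporter transcript over DMSO is fitted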); conditions: HepG2 Attagene TRANS GR reporter, mRNA transcription
Summary of the method: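 HepG2 cells transiently transfected with multiplexed reporter units in which chimeric NR-GAL4 proteins drive GAL4-UAS reporters; 24 h compound exposure. Reporter mRNA measured by RT-PCR, 6-FAM labelling, HpaI digestion and capillary electrophoresis; gain-of-signal fitted versus DMSO.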

[10] = target: Bile acid receptor (Homo sapiens) (UniProt Q96RI1); experiment: ATG_FXR_TRANS: Attagene TRANS-FACTORIAL HepG2 Assay for Farnesoid X Receptor (FXR) (AID 2282979; active = hit-call score of the fitted dose curve at least 0.9, where 1 is the maximum;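 note: hits raise reporter mRNA above DMSO so AC50 marks FXR activation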); conditions: HepG2 Attagene TRANS FXR-GAL4 reporter transcription
Summary of the method: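 Transient transfection of HepG2 with multiplexed GAL4-UAS reporter units; exogenous FXR-GAL4 chimera. Dose 24 h → TriZol RNA → oligo(dT) RT → PCR, 6-FAM primer extension, HpaI cut → CE. Gain vs DMSO.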

[11] = target: Oxysterols receptor LXR-alpha (Homo sapiens) (UniProt Q13133); experiment: ATG_LXRa_TRANS: Attagene TRANS-FACTORIAL HepG2 Assay for human Liver X Receptor alpha (LXRa) (AID 2282980; active = hit-call score of the fitted dose curve at least 0.9, where 1 is the maximum); conditions: HepG2 Attagene TRANS reporter, LXRa transactivation
Summary of the method: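 Transfect HepG2 with GAL4-UAS multiplex reporter constructs (TRANS format, chimeric receptor-GAL4); treat 24 h; extract RNA, reverse-transcribe, PCR-amplify, FAM-label, HpaI-digest; resolve fragments by capillary electrophoresis. Upward response vs DMSO.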

[12] = target: Oxysterols receptor LXR-beta (Homo sapiens) (UniProt P55055); experiment: ATG_LXRb_TRANS: Attagene TRANS-FACTORIAL HepG2 Assay for human Liver X Receptor beta (LXRb) (AID 2282981; active = hit-call score of the fitted dose curve at least 0.9, where 1 is the maximum); conditions: HepG2 Attagene TRANS GAL4-LXRb reporter, mRNA
Summary of the method: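 HepG2 cells transiently transfected with multiple reporter transcription units carrying chimeric NR-Gal4 proteins acting on GAL4-UAS reporters; compound exposure 24 h. Reporter mRNA quantified by RT-PCR, 6-FAM labelling, HpaI digestion and capillary electrophoresis; gain of signal versus DMSO.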

[13] = target: Hepatocyte nuclear factor 4-alpha (Homo sapiens) (UniProt P41235); experiment: ATG_HNF4a_TRANS: Attagene TRANS-FACTORIAL HepG2 Assay for human Hepatocyte Nuclear Factor 4 alpha (HNF4a) (AID 2282982; active = hit-call score of the fitted dose curve at least 0.9, where 1 is the maximum); conditions: HepG2 HNF4a transactivation reporter, mRNA readout
Summary of the method: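 HepG2 cells transiently transfected with multiplexed GAL4-UAS reporter units responsive to chimeric NR-GAL4 proteins; compound exposure 24 h. Reporter mRNA quantified by RT-PCR, 6-FAM labelling, HpaI digestion and capillary electrophoresis; gain of signal versus DMSO baseline.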

[14] = ATG_M_06_TRANS: Attagene TRANS-FACTORIAL HepG2 Assay for M06 Transcription Factor (Internal Marker) (AID 2282983; active = hit-call score of the fitted dose curve at least 0.9, where 1 is the maximum;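 note: reporter transcript level by RT-PCR then capillary electrophoresis fluorescence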); conditions: HepG2 Attagene TRANS M06 internal marker reporter
Summary of the method: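 Transfect HepG2 with MRTUs → dose compounds 24 h → isolate RNA, oligo(dT) RT → PCR with reporter primers → 6-FAM primer extension → HpaI digest → CE fragment analysis. Positive direction vs DMSO.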

[15] = ATG_M_32_TRANS: Attagene TRANS-FACTORIAL HepG2 Assay for M32 Transcription Factor (Internal Marker) (AID 2282984; active = hit-call score of the fitted dose curve at least 0.9, where 1 is the maximum;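 note: transcript level of a background control reporter unit measured by RT-PCR and capillary electrophoresis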); conditions: HepG2 Attagene TRANS M32 internal marker reporter
Summary of the method: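 HepG2 cells transiently transfected with multiple GAL4-UAS reporter transcription units, dosed for 24 hours; reporter mRNA quantified by RT-PCR, 6-FAM primer extension, HpaI digestion and capillary electrophoresis. Gain-of-signal fitted versus DMSO baseline; internal background-control marker.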

[16] = target: Transcriptional activator Myb (Homo sapiens) (UniProt P10242); experiment: ATG_Myb_CIS: Attagene CIS-FACTORIAL HepG2 Assay for human Myeloblastosis (Myb) Proto-Oncogene Transcription Factor (AID 2282986); conditions: HepG2 Attagene CIS-FACTORIAL Myb reporter transcription; actives raise or lower the signal
Summary of the method: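 HepG2 cells were transiently transfected with cis-regulated multiple reporter transcription units reflecting endogenous Myb activity, then exposed to compound for 24 hours. Reporter mRNA was measured by RT-PCR with capillary electrophoresis; bidirectional fitting versus DMSO baseline.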

[17] = target: Nuclear respiratory factor 1 (Homo sapiens) (UniProt Q16656); experiment: ATG_NRF1_CIS: Attagene CIS-FACTORIAL HepG2 Assay for human Nuclear Respiratory Factor 1 (NRF1) Orphan Gene (AID 2282987); conditions: HepG2 NRF1 cis-element reporter, Attagene multiplex; actives raise or lower the signal
Summary of the method: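 HepG2 cells transiently transfected with multiple reporter transcription units under cis-regulatory promoter control, so endogenous transcription-factor activity is read. After 24 h compound exposure, reporter mRNA quantified by RT-PCR, fluorescent labelling, HpaI digestion and capillary electrophoresis; bidirectional fitting versus DMSO.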

[18] = ATG_NFI_CIS: Attagene CIS-FACTORIAL HepG2 Assay for human Nuclear Factor I (NFI) (AID 2282989); conditions: HepG2 cis-regulatory reporter, NFI response element transcription; actives raise or lower the signal
Summary of the method: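 Endogenous TF activity in HepG2 cells transiently transfected with cis-element-driven multiplexed reporter units, read 24 h after dosing. Reporter mRNA quantified by RT-PCR, 6-FAM labelling, HpaI digestion and capillary electrophoresis; bidirectional fit versus DMSO.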

[19] = ATG_M_19_TRANS: Attagene TRANS-FACTORIAL HepG2 Assay for M19 Transcription Factor (Internal Marker) (AID 2282974; active = hit-call score of the fitted dose curve at least 0.9, where 1 is the maximum); conditions: HepG2 Attagene TRANS-FACTORIAL M19 internal marker reporter
Summary of the method: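 HepG2 cells transiently transfected with multiple GAL4-UAS reporter transcription units were exposed to chemicals for 24 h. Reporter mRNA was read by RT-PCR, 6-FAM primer extension, HpaI digestion and capillary electrophoresis; gain of signal fitted relative to DMSO.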

Measured: AC50

Sequence of Hepatocyte nuclear factor 4-alpha (Homo sapiens) (P41235 whole entry, looked up, the tested form may be a part): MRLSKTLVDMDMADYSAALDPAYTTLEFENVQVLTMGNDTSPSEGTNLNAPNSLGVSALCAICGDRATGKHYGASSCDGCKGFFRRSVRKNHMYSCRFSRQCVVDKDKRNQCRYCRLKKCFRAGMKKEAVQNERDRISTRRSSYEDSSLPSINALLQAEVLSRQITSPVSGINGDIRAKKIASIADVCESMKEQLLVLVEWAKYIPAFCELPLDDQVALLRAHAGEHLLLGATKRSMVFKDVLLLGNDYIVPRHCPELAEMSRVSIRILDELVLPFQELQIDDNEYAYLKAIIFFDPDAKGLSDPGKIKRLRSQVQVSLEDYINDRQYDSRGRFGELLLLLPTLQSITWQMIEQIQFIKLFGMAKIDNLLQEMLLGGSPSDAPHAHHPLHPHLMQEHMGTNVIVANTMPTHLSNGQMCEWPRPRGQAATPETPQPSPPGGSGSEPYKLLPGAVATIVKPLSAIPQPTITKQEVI
Sequence of Transcriptional activator Myb (Homo sapiens) (P10242 whole entry, looked up): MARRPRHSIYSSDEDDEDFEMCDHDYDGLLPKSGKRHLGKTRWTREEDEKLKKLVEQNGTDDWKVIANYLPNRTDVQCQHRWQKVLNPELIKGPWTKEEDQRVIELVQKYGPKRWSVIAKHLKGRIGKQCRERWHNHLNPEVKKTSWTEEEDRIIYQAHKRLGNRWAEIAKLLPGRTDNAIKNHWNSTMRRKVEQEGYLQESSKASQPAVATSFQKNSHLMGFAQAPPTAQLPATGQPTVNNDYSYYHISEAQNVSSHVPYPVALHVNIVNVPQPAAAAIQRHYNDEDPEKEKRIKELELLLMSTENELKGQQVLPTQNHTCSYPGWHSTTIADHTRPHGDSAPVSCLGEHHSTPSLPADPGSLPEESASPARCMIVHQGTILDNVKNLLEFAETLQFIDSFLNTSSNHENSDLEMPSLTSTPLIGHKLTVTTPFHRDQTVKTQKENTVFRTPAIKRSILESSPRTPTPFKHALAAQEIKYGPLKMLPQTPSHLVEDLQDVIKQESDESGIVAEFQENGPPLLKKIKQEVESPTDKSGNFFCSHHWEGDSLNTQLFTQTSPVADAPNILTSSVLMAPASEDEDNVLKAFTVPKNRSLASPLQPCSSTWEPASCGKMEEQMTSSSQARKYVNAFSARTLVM
Sequence of Bile acid receptor (Homo sapiens) (Q96RI1 whole entry, looked up, the tested form may be a part): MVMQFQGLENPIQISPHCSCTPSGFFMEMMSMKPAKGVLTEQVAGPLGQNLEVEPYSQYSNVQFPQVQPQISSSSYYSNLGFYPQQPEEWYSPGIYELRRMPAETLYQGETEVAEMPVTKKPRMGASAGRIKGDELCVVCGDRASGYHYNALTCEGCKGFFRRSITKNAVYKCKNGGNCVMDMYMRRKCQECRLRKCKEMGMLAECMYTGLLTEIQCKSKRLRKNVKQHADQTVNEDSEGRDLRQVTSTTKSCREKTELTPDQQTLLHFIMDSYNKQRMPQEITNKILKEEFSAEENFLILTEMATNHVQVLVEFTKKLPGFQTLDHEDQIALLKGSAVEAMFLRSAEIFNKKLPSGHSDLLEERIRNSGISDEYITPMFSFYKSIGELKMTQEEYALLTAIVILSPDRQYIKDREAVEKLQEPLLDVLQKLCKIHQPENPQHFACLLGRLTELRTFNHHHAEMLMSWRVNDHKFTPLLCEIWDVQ
Sequence of Nuclear respiratory factor 1 (Homo sapiens) (Q16656 whole entry, looked up): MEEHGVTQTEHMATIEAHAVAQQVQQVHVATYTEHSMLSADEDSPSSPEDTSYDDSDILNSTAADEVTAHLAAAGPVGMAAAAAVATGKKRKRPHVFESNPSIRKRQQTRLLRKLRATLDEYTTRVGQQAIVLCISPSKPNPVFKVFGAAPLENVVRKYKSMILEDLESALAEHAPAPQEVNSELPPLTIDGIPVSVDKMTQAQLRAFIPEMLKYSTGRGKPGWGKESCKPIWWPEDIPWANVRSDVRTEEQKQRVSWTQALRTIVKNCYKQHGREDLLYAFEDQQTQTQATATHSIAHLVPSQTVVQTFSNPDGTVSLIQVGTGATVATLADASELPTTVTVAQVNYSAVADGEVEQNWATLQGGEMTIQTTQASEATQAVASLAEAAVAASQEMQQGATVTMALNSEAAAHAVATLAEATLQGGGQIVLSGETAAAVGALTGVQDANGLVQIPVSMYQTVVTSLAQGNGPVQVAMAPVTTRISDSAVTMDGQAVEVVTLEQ
Sequence of Estrogen receptor (Homo sapiens) (P03372 whole entry, looked up, the tested form may be a part): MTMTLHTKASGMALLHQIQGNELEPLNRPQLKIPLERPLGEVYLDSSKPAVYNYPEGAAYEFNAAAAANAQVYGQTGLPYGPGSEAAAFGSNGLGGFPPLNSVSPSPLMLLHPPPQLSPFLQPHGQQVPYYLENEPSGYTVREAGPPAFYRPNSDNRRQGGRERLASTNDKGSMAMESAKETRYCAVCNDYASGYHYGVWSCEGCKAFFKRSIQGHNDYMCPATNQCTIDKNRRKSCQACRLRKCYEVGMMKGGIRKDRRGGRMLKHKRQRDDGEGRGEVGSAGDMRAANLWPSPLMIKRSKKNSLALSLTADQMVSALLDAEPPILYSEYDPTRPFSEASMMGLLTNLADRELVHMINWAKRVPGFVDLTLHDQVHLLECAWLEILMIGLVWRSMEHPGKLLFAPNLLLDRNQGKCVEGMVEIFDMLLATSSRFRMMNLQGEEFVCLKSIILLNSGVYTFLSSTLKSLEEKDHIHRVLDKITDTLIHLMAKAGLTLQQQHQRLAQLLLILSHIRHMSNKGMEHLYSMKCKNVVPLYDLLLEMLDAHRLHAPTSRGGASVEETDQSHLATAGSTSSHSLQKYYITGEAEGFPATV
Sequence of X-box-binding protein 1 (Homo sapiens) (P17861 whole entry, looked up): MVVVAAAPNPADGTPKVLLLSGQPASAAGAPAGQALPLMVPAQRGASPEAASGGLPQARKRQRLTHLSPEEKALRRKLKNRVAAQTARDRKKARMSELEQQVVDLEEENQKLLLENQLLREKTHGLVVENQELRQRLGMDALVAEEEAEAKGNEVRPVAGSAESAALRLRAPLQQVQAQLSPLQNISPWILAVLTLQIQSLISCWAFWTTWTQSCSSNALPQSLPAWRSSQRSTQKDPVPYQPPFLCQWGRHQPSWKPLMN
Sequence of Oxysterols receptor LXR-beta (Homo sapiens) (P55055 whole entry, looked up, the tested form may be a part): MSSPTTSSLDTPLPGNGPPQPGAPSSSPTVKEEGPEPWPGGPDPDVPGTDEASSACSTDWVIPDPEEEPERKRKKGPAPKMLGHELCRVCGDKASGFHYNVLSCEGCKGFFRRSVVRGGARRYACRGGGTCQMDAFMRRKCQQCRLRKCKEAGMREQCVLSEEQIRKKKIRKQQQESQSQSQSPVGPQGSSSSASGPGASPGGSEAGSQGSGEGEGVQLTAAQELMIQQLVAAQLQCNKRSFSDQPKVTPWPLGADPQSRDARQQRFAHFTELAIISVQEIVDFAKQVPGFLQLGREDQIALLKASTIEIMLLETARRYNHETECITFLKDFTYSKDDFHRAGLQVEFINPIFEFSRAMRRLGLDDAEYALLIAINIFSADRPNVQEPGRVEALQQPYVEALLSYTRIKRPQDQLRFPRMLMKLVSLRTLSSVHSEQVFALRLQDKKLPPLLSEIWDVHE
Sequence of Steroid hormone receptor ERR1 (Homo sapiens) (P11474 whole entry, looked up, the tested form may be a part): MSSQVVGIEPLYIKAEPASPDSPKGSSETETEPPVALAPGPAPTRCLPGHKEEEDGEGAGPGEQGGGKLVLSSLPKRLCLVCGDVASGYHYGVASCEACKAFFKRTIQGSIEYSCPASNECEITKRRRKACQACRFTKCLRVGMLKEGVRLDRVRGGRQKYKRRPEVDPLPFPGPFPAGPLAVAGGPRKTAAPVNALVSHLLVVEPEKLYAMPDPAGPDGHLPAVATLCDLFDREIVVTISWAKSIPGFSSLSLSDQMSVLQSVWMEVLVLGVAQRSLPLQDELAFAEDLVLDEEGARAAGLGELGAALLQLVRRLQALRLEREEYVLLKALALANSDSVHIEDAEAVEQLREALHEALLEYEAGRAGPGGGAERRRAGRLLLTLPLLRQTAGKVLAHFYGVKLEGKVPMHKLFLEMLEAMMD
Sequence of Glucocorticoid receptor (Homo sapiens) (P04150 whole entry, looked up, the tested form may be a part): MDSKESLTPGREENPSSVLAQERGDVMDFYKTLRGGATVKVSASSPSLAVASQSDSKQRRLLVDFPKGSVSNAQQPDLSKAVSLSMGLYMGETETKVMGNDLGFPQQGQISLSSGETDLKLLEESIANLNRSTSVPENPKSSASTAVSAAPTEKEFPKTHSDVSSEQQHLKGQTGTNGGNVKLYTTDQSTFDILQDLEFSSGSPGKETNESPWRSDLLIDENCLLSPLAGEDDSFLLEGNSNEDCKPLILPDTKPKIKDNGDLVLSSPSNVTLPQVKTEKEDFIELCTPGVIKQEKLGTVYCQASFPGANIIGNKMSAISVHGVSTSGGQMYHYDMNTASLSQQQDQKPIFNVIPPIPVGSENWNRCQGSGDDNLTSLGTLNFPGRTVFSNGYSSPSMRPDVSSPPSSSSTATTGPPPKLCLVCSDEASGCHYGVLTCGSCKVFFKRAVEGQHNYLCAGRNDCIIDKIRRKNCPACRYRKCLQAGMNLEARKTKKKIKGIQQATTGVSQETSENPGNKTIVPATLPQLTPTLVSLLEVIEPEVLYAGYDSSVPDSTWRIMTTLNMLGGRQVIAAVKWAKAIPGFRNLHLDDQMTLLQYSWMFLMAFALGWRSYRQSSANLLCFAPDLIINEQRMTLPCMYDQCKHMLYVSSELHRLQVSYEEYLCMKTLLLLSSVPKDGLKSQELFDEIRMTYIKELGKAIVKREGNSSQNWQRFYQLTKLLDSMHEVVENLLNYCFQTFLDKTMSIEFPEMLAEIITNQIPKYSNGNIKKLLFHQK

CCN(CC)CCNc1ccc(CNC=O)c2sc3ccc(OC)cc3c(=O)c12
inactive: [1] | [2] | [3] | [6] | [13] | [14] | [15] | [16]
active: [4] 0.689 µM | [5] 1.05 µM | [7] 766 nM | [8] 3.36 µM | [9] 1.85 µM | [10] 2.44 µM | [11] 1.26 µM | [12] 1.57 µM | [17] 1.04 µM | [18] 843 nM

CCCCC[C@H](O)CC(=O)CCc1ccc(O)c(OC)c1
active: [4] 27.7 µM | [17] 152 µM
not listed: [13] | [19]
inactive: all other assays above

O=C(OCCOCCOC(=O)c1ccccc1)c1ccccc1
not listed: [5] | [6] | [8] | [9] | [15] | [19]
inactive: all other assays above

COCC(C)OCC(C)O (stereo not drawn)
not listed: [5] | [8] | [9] | [11] | [12] | [15] | [19]
inactive: all other assays above

CCCCOCCO
not listed: [8] | [9] | [10] | [11] | [12] | [13] | [15] | [19]
inactive: all other assays above

CCCCCCCCCCCCN1CCCC1=O
not listed: [8] | [11] | [13] | [14]
inactive: all other assays above

CC(C)(C)c1cc(C(C)(C)C)c(O)c(C(C)(C)C)c1
active: [1] 87.1 µM | [7] 20300 nM | [10] 27.8 µM | [18] 54200 nM
inactive: [1] | [2] | [3] | [5] | [7] | [8] | [9] | [10] | [11] | [12] | [13] | [14] | [15] | [16] | [17] | [18]
